Results from PubChem BioAssay AID1159580 (chemical genetic matrix, 2015).
The campaign covered roughly 5,500 compounds. About 2,000 (36%) were called active. Roughly 18% stayed inconclusive and do not appear here. This is one part of the list. Values without a mark were called inactive. No stated cut-off is given here; in the data, active means normalized growth mostly below about 0.91 (no sharp cut-off); inconclusive means no clear call, values can overlap the other calls; inactive means mostly above about 0.92.

Test: chemical genetic growth profiling, strain panel (AID 1159580);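 further: tested at 20 µM; growth read once vehicle control cultures reached saturation at 30 °C; 1 = growth at the plate median or of vehicle wells; lower values mean less growth of the strain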
Details: S. cerevisiae deletion strains, growth OD

Q: Which results are given for `Cc1cc(Br)ccc1-n1c(Sc2c([N+](=O)[O-])cc(C(F)(F)F)cc2[N+](=O)[O-])nc2ccccc2c1=O`?
A: normalized growth (locus YAR019C, strain CDC15, hits give low values): 0.99; normalized growth (locus YBL105C, strain PKC1, hits give low values): 0.985; normalized growth (locus YBR135W, strain CKS1, hits give low values): 0.984; normalized growth (locus YBR136W, strain MEC1, hits give low values): 0.978; normalized growth (locus YBR160W, strain CDC28, hits give low values): 0.988; normalized growth (locus YDL017W, strain CDC7, hits give low values): 0.989; normalized growth (locus YDL028C, strain MPS1, hits give low values): 0.983; normalized growth (locus YDL101C, strain DUN1, hits give low values): 0.988; normalized growth (locus YDL108W, strain KIN28, hits give low values): 0.984; normalized growth (locus YDL132W, strain cdc53, hits give low values): 0.994; normalized growth (locus YDL214C, strain PRR2, hits give low values): 0.892; normalized growth (locus YDR052C, strain DBF4, hits give low values): 0.989; normalized growth (locus YDR054C, strain cdc34, hits give low values): 0.985; normalized growth (locus YDR226W, strain ADK1, hits give low values): 0.981; normalized growth (locus YDR477W, strain SNF1, hits give low values): 0.933; normalized growth (locus YER123W, strain YCK3, hits give low values): 0.901; normalized growth (locus YER133W, strain GLC7, hits give low values): 0.933; normalized growth (locus YFL009W, strain cdc4, hits give low values): 0.986; normalized growth (locus YFL029C, strain CAK1, hits give low values): 0.986; normalized growth (locus YFR003C, strain YPI1, hits give low values): 0.986; normalized growth (locus YFR019W, strain FAB1, hits give low values): 0.952; normalized growth (locus YFR028C, strain CDC14, hits give low values): 0.994; normalized growth (locus YGR040W, strain KSS1, hits give low values): 0.938; normalized growth (locus YGR052W, strain FMP48, hits give low values): 0.945; normalized growth (locus YGR092W, strain DBF2, hits give low values): 0.968; normalized growth (locus YHR030C, strain SLT2, hits give low values): 0.972; normalized growth (locus YHR079C, strain IRE1, hits give low values): 0.922; normalized growth (locus YHR082C, strain KSP1, hits give low values): 0.997; normalized growth (locus YHR205W, strain SCH9, hits give low values): 0.879; normalized growth (locus YIL147C, strain SLN1, hits give low values): 0.984; normalized growth (locus YJL095W, strain BCK1, hits give low values): 0.88; normalized growth (locus YJL128C, strain PBS2, hits give low values): 0.915; normalized growth (locus YJL157C, strain FAR1, hits give low values): 0.927; normalized growth (locus YJR016C, strain ILV3, hits give low values): 0.987; normalized growth (locus YJR066W, strain TOR1 (second series), hits give low values): 0.885; normalized growth (locus YJR066W, strain TOR1, hits give low values): 1.06; normalized growth (locus YKL048C, strain ELM1, hits give low values): 0.946; normalized growth (locus YKL067W, strain YNK1, hits give low values): 0.943; normalized growth (locus YKL101W, strain HSL1, hits give low values): 0.93; normalized growth (locus YKL193C, strain SDS22, hits give low values): 0.982; normalized growth (locus YKL203C, strain TOR2, hits give low values): 1; normalized growth (locus YLR113W, strain HOG1, hits give low values): 0.841 (active); normalized growth (locus YLR133W, strain CKI1, hits give low values): 0.95; normalized growth (locus YLR403W, strain SFP1, hits give low values): 0.961; normalized growth (locus YML070W, strain DAK1, hits give low values): 0.923; normalized growth (locus YMR001C, strain CDC5, hits give low values): 0.981; normalized growth (locus YMR205C, strain PFK2 (second series), hits give low values): 0.939; normalized growth (locus YMR277W, strain FCP1, hits give low values): 0.982; normalized growth (locus YNL006W, strain LST8, hits give low values): 0.981; normalized growth (locus YNL020C, strain ARK1, hits give low values): 0.943; normalized growth (locus YNL161W, strain CBK1, hits give low values): 0.982; normalized growth (locus YNL183C, strain NPR1, hits give low values): 1.02; normalized growth (locus YNL207W, strain RIO2, hits give low values): 0.999; normalized growth (locus YNL222W, strain SSU72, hits give low values): 0.983; normalized growth (locus YNL307C, strain MCK1 (second series), hits give low values): 0.932; normalized growth (locus YOL078W, strain AVO1, hits give low values): 0.984; normalized growth (locus YOL136C, strain PFK27, hits give low values): 0.926; normalized growth (locus YOR061W, strain CKA2, hits give low values): 0.937; normalized growth (locus YOR119C, strain RIO1, hits give low values): 0.998; normalized growth (locus YOR231W, strain MKK1, hits give low values): 0.955; normalized growth (locus YOR329C, strain SCD5, hits give low values): 0.988; normalized growth (locus YPL031C, strain PHO85, hits give low values): 0.923; normalized growth (locus YPL153C, strain RAD53, hits give low values): 0.917; normalized growth (locus YPL204W, strain HRR25, hits give low values): 0.928; normalized growth (locus YPL209C, strain IPL1, hits give low values): 0.99; normalized growth (locus YPL256C, strain CLN2, hits give low values): 0.943; normalized growth (locus YPR025C, strain CCL1, hits give low values): 0.983; normalized growth (locus YPR106W, strain ISR1, hits give low values): 0.968; normalized growth (locus YPR111W, strain DBF20, hits give low values): 0.972; normalized growth (strain NNK1, hits give low values): 0.968; normalized growth (strain TSCII, hits give low values): 0.993
